Measurements from PubChem BioAssay (EPA / NIEHS).
Results filed as inconclusive are left out. Activity calls are given as the source filed them. Rule for the calls: active = hit-call score of the fitted dose curve at least 0.9, where 1 is the maximum; inconclusive = response in the unintended direction; inactive = score below 0.9.

The molecules below were run against human CYP2D6, CYP2D6 (gene 1565) (UniProt P10635) (assay: NVS_ADME_hCYP2D6: NovaScreen (NVS) CYP450-related Enzyme Activity (ADME) Assay for human CYP2D6 (AID 2283107)).
Sequence of human CYP2D6, CYP2D6 (gene 1565) (P10635 whole entry, looked up): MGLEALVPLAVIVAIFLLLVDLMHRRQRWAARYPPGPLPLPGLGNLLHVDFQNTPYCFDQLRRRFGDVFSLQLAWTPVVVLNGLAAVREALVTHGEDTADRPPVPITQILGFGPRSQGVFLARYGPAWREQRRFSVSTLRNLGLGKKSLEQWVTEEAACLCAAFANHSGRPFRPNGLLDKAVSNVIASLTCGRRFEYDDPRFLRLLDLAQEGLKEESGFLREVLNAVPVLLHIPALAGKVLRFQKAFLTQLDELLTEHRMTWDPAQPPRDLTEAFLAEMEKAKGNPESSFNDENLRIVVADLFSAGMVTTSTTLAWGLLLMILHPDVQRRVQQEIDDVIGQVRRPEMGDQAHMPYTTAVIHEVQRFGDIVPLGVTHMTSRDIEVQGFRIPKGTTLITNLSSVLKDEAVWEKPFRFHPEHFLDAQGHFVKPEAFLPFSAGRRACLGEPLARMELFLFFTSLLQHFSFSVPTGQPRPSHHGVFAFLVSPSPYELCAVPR
In short: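 Cell-free assay using recombinant enzyme expressed in insect cells, with fluorescence-intensity readout of enzyme activity 1 hour after chemical dosing. Loss of signal versus acetonitrile negative control indicates inhibition. Primary screen ran in duplicate at 10 uM; actives were retested in concentration series.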
With CC(=O)OC1CC(C)OC(C)O1 (configuration not stated) the outcome was “inactive”. For CCCCCCCCCC[N+](C)(C)[O-], the AC50 was 2.69 µM (active). O=C(N[C@@H](c1ccccc1)[C@@H]1CCCCN1)c1cccc(C(F)(F)F)c1Cl was tested, and the AC50 was 1.06 µM (active). For CCN(CC)CCOc1ccc(C(=C(Cl)c2ccccc2)c2ccccc2)cc1, the AC50 was 2.38 µM (active). In the case of NC(=Nc1ccccc1)Nc1ccccc1, the AC50 is reported as 0.984 µM (active). CSc1ccc(Oc2ccc(S(N)(=O)=O)cc2CN(C)C)cc1C was tested, and the AC50 was 4.8 µM (active). For S=c1[nH]c2ccccc2s1, the AC50 was 6.77 µM (active). For CN(C)C(=O)NC1(c2ccccc2)CCN(CCC[C@]2(c3ccc(Cl)c(Cl)c3)CCCN(C(=O)c3ccccc3)C2)CC1, the AC50 was 1.25 µM (active).

The molecules below were run against human CYP2C9, CYP2C9 (gene 1559) (UniProt P11712) (assay: NVS_ADME_hCYP2C9: NovaScreen (NVS) CYP450-related Enzyme Activity (ADME) Assay for human CYP2C9 (AID 2283108)).
Sequence of human CYP2C9, CYP2C9 (gene 1559) (P11712 whole entry, looked up): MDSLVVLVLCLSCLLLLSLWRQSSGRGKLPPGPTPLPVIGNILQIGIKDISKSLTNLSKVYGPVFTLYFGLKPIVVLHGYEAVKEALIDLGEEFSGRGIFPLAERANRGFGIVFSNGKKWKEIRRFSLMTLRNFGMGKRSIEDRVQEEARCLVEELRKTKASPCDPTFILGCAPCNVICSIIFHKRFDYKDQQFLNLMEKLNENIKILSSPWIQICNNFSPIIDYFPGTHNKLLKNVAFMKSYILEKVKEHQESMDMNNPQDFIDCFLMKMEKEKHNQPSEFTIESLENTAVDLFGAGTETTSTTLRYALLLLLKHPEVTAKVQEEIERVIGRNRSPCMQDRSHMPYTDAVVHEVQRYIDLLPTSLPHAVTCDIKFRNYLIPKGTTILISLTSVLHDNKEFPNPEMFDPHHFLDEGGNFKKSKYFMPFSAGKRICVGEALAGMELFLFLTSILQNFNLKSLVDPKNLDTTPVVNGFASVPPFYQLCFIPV
In short: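 Fluorescence readout of CYP2C9 activity (SF9-expressed human enzyme) at 0.75 h. The primary screen used 10 uM in duplicate, with concentration-response follow-up for actives; acetonitrile was the negative control.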
CCC(C)N(C)C(=O)c1cc2ccccc2c(-c2ccccc2Cl)n1 (configuration not stated) was tested, and the AC50 was 4.2 µM (active). With CC(=O)OC1CC(C)OC(C)O1 (configuration not stated) the AC50 was 4.37 µM (active). For O=C1OC(c2ccc(O)cc2)(c2ccc(O)cc2)c2ccccc21, the AC50 was 6.81 µM (active). For O=C(N[C@@H](c1ccccc1)[C@@H]1CCCCN1)c1cccc(C(F)(F)F)c1Cl, the AC50 was 3.27 µM (active). For CCN(CC)CCOc1ccc(C(=C(Cl)c2ccccc2)c2ccccc2)cc1, the AC50 was 6.93 µM (active). For CCCCC(CC)COP(=O)(OCC(CC)CCCC)OCC(CC)CCCC (configuration not stated), the outcome was “inactive”. For CCc1cc(C2=C(C(=O)O)N(c3ccccc3C(F)(F)F)S(=O)(=O)c3ccccc32)cc2c1OCO2, the outcome was “inactive”. CCCCCCC(CCCCCCCCCCC(=O)OCC(COC(C)=O)OC(C)=O)OC(C)=O (configuration not stated) was tested, and the AC50 was 1.41 µM (active). With Cc1ccc(-c2cc(C(F)(F)F)nn2-c2ccc(S(N)(=O)=O)cc2)cc1 the AC50 was 6 µM (active). In the case of CSc1ccc(Oc2ccc(S(N)(=O)=O)cc2CN(C)C)cc1C, the AC50 is reported as 4.84 µM (active). For S=c1[nH]c2ccccc2s1, the AC50 was 7.33 µM (active). With CCCCc1nc2cccnc2n1Cc1ccc(-c2ccccc2-c2nnn[nH]2)cc1 the AC50 was 2.96 µM (active). In the case of O=C(NS(=O)(=O)/C=C/c1cccs1)c1ccc(F)cc1Br, the AC50 is reported as 4.11 µM (active). With Cc1c(C)c2c(c(C)c1O)CCC(C)(COc1ccc(CC3SC(=O)NC3=O)cc1)O2 (configuration not stated) the outcome was “inactive”. CC(C)OC(=O)C(C)(C)Oc1ccc(C(=O)c2ccc(Cl)cc2)cc1 was tested, and the outcome was “inactive”.

Each molecule was assayed against Cytochrome P450 3A4 (Homo sapiens) (UniProt P08684) (assay: NVS_ADME_hCYP3A4: NovaScreen (NVS) CYP450-related Enzyme Activity (ADME) Assay for human CYP3A4 (AID 2283110)).
Sequence of Cytochrome P450 3A4 (Homo sapiens) (P08684 whole entry, looked up): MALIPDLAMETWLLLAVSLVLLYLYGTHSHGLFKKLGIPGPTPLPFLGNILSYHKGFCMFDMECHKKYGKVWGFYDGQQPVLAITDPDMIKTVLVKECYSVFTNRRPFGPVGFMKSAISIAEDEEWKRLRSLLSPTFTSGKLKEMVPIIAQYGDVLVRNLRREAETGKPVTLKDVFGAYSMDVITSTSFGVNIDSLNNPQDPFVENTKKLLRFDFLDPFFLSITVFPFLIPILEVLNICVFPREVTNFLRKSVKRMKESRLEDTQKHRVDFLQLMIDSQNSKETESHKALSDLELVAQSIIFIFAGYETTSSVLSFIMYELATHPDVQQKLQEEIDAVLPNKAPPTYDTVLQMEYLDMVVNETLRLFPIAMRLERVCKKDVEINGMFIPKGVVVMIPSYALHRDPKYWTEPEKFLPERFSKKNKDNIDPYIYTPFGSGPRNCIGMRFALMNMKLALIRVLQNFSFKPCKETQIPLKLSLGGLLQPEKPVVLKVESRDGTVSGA
In short: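 Compounds were first screened in duplicate at 10 uM against recombinant CYP3A4 produced in insect cells, then actives were run in concentration series. Enzyme activity was measured by fluorescence after 0.33 hour, with acetonitrile as baseline.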
With O=C(N[C@@H](c1ccccc1)[C@@H]1CCCCN1)c1cccc(C(F)(F)F)c1Cl the outcome was “inactive”. For CCc1cc(C2=C(C(=O)O)N(c3ccccc3C(F)(F)F)S(=O)(=O)c3ccccc32)cc2c1OCO2, the AC50 was 4.98 µM (active). With CC(=O)OCC(COC(C)=O)OC(C)=O the outcome was “inactive”. CN(C)C(=O)NC1(c2ccccc2)CCN(CC[C@@]2(c3ccc(F)c(F)c3)CN(C(=O)c3ccccc3)CCO2)CC1 was tested, and the AC50 was 5.63 µM (active). CC1(C)C(=O)NC(=O)N1CO was tested, and the outcome was “inactive”.

The molecules below were run against Cytochrome P450 2C19 (Homo sapiens) (UniProt P33261) (assay: NVS_ADME_hCYP2C19: NovaScreen (NVS) CYP450-related Enzyme Activity (ADME) Assay for human CYP2C19 (AID 2283113);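 for AC50: potency for inhibition seen as loss of fluorescent signal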).
In short: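 Cell-free assay of recombinant human CYP2C19 expressed in insect cells, with a fluorogenic substrate; fluorescence intensity read 1 hour after dosing. Loss of signal relative to acetonitrile negative control indicates inhibition. Primary screen at 10 uM in duplicate, then concentration series.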
For CC(=O)OC1CC(C)OC(C)O1 (configuration not stated), the AC50 was 15.1 µM (active). For O=C1OC(c2ccc(O)cc2)(c2ccc(O)cc2)c2ccccc21, the AC50 was 0.586 µM (active). For CCCCCCCCCCCCCCCCO, the AC50 was 12.6 µM (active). In the case of Cc1cc(Cc2ccc(N)c(C)c2)ccc1N, the AC50 is reported as 7.05 µM (active). CC(C)(O)c1ccc(CNC(=O)c2cccnc2Oc2ccc(F)cc2)cc1 was tested, and the AC50 was 4.26 µM (active). For CC(C)c1cccc(C(C)C)c1, the AC50 was 10 µM (active). With CCCCCCCCCC[N+](C)(C)[O-] the outcome was “inactive”. In the case of O=C(N[C@@H](c1ccccc1)[C@@H]1CCCCN1)c1cccc(C(F)(F)F)c1Cl, the outcome is reported as “inactive”. For CCN(CC)CCOc1ccc(C(=C(Cl)c2ccccc2)c2ccccc2)cc1, the AC50 was 2.68 µM (active) [middle of 4 runs]. CC(=O)CC(c1ccccc1)c1c(O)c2ccccc2oc1=O (configuration not stated) was tested, and the outcome was “inactive”. In the case of CCCCC(CC)COP(=O)(OCC(CC)CCCC)OCC(CC)CCCC (configuration not stated), the outcome is reported as “inactive”. CCc1cc(C2=C(C(=O)O)N(c3ccccc3C(F)(F)F)S(=O)(=O)c3ccccc32)cc2c1OCO2 was tested, and the AC50 was 15.8 µM (active). In the case of CSc1ccc(Oc2ccc(S(N)(=O)=O)cc2CN(C)C)cc1C, the AC50 is reported as 4.05 µM (active). With CC(COCC(C)OC(=O)c1ccccc1)OC(=O)c1ccccc1 (configuration not stated) the AC50 was 2.27 µM (active). With S=c1[nH]c2ccccc2s1 the AC50 was 1.92 µM (active). Cc1cc(SC2=C(O)C[C@@](CCc3ccc(N)cc3)(C(C)C)OC2=O)c(C(C)(C)C)cc1CO was tested, and the AC50 was 7.64 µM (active). For COC(=O)[C@H]1[C@H]2C[C@@H]3c4[nH]c5cc(OC)ccc5c4CCN3C[C@H]2C[C@@H](OC(=O)c2cc(OC)c(OC)c(OC)c2)[C@@H]1OC, the AC50 was 7.91 µM (active). With CN(C)C(=O)NC1(c2ccccc2)CCN(CC[C@@]2(c3ccc(F)c(F)c3)CN(C(=O)c3ccccc3)CCO2)CC1 the outcome was “inactive”. CC(C)OC(=O)C(C)(C)Oc1ccc(C(=O)c2ccc(Cl)cc2)cc1 was tested, and the AC50 was 4.67 µM (active).
